Laboratory results: PubChem BioAssay (NCI)
The panel holds about 83,000 compounds, 20% with a hit somewhere; the sample as a whole holds those more often.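 Plates (96-well) were seeded with cells, treated with compound at one concentration, and incubated for 48 hours before percent growth was determined.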 A number with no mark means an inactive call. Calls of active or inactive are those of the source. The calls were made as follows: active = growth percent below 10; inactive = the rest.

Tests used:
Test in all cases: NCI-60 one-dose screen, 48 h (100 = growth as untreated, 0 = no growth, -100 = all killed)
[1] = tested on: NCI-H23 lung; details: 10 µM unless noted
[2] = tested on: NCI-H226 lung; details: 10 µM unless noted
[3] = tested on: NCI-H322M lung; details: 10 µM unless noted
[4] = tested on: HOP-62 NSCLC; details: 10 µM unless noted
[5] = tested on: NCI-H460 lung; details: 10 µM unless noted
[6] = tested on: HOP-92 NSCLC; details: 10 µM unless noted
[7] = tested on: A549/ATCC NSCLC; details: 10 µM unless noted
[8] = tested on: 786-0 renal; details: 10 µM unless noted
[9] = tested on: COLO 205 colon; details: 10 µM unless noted
[10] = tested on: NCI-H522 lung; details: 10 µM

SMILES | growth [1] | growth [2] | growth [3] | growth [4] | growth [5] | growth [6] | growth [7] | growth [8] | growth [9] | growth [10]
Cc1ccc2nc(-c3ccc(N(C)C)c(Br)c3)cn2c1 | 92% | 98.4% | 120% | 93.4% | 40.3% | 126% | 98.9% | 87.8% | 89.3% | –
C[C@H](C(=O)N[C@@H](Cc1ccc(-c2ccccc2)cc1)C(=O)NC1CC(C)(C)N(C)C(C)(C)C1)c1ccc(-c2ccccc2)c(F)c1 | -71% (active) | -49.1% (active) | -62.3% (active) | -73.5% (active) | -75.8% (active) | -75.5% (active) | -79.1% (active) | -91.3% (active) | -69.6% (active) | –
Clc1ccc2nc(CI)c(CI)nc2c1 | 85.8% | 56.4% | 83.7% | 94.3% | 118% | 19.3% | 96.1% | 0.747% (active) | 0% (active) | –
CCOC(=O)N1CCC(N=C2CSc3nnc(-c4cc(C(F)(F)F)cc(C(F)(F)F)c4)n3N2)CC1 | 15.3% | 29.4% | 67.4% | -4.27% (active) | 18.2% | 19.9% | 21.5% | – | -9.91% (active) | –
COc1ccc(N2CCN(CC(=O)N3CCN(c4nnc(-c5ccc(Cl)cc5)c(-c5ccc(Cl)cc5)n4)CC3)CC2)cc1 | 81.7% | 57.9% | 69.3% | 93.3% | 52.4% | 50.3% | -8.6% (active) | 60.4% | 86% | –
Nc1nc(Nc2ccccc2SSc2ccccc2Nc2nc(N)nc(-c3ccc(I)cc3)n2)nc(-c2ccc(I)cc2)n1 | 47.3% | 69.8% | 81.1% | 26.1% | 54.8% | 107% | -19.9% (active) | 86.9% | 112% | –
O=C1c2cccc(NCCN=Cc3ccccc3O)c2C(=O)c2c(NCCN=Cc3ccccc3O)cccc21 | 27.8% | 73.1% | -19.2% (active) | 17.6% | 4.28% (active) | -38.3% (active) | 25.7% | 36.7% | 8.33% (active) | –
FC(F)(F)c1cc(-c2nnc3n2N=C(N2CCCC2)CS3)cc(C(F)(F)F)c1 | 62.7% | 58.4% | 99% | 37.7% | 58.1% | 37.4% | 60.4% | – | 98.1% | –
COc1ccc(-c2cc(-c3cccnc3)nc(S(=O)(=O)CC(=O)Nc3ccc(C)cc3)c2C#N)cc1OC | 85% | 94.2% | 91.7% | 96.8% | 101% | 76% | 93.4% | 87.9% | 96.5% | –
N#Cc1ccccc1C#Cc1ccccc1C#Cc1ccc(OCCCCCCOc2ccc(C#Cc3ccccc3C#Cc3ccccc3C#N)cc2)cc1 | 99.4% | 102% | 105% | 103% | 116% | 91.6% | 94% | 98.4% | 119% | –
CCOc1cc(/C=C/C(=O)C(C(=O)/C=C/c2ccc(OC(=O)CNc3nc4ccccc4[nH]3)c(OCC)c2)C(=O)CNc2nc3ccccc3[nH]2)ccc1OC(=O)CNc1nc2ccccc2[nH]1 | 6.88% (active) | -10.9% (active) | 23.2% | 10.1% | -27.3% (active) | -13% (active) | 7.62% (active) | -47.7% (active) | -41.8% (active) | –
CCCCCN1C(=O)CCC1=O | 110% | 101% | 110% | 92.9% | 120% | 79.3% | 99% | 111% | 99.4% | –
COC(=O)[C@H](Cc1cnc[nH]1)NC(=O)[C@@H](NC(=O)Nc1cc(C(F)(F)F)cc(C(F)(F)F)c1)C(C)C | -70.6% [100 µM] (active) | -44.1% [100 µM] (active) | -94.9% [100 µM] (active) | -92.5% [100 µM] (active) | -42.5% [100 µM] (active) | -96.7% [100 µM] (active) | -70.8% [100 µM] (active) | -90.7% [100 µM] (active) | -82.6% [100 µM] (active) | –
COc1cnc2c(c1)C(=O)c1c-2n(CCCN2CCCC2)c(=O)c2cc(F)ccc12 | -19.5% (active) | -81.2% (active) | 4.72% (active) | -16.4% (active) | -47.9% (active) | -5.39% (active) | -80.4% (active) | -88.5% (active) | -6.43% (active) | –
C=C1CCC2C(C)(COC(=O)CC)C(OC(=O)CC)CCC2(C)C1C/C=C1/C(=O)OCC1OC(=O)CC (stereo unspecified) | 57.4% | -18.3% (active) | 75.6% | -17.7% (active) | 79.6% | -9.73% (active) | 46.1% | -97.4% (active) | -28.1% (active) | –
CC(NC(=O)Oc1cccc2ccccc12)c1ccccc1 (stereo unspecified) | 92.8% | 99.7% | 107% | 100% | 105% | 103% | 73.1% | 103% | 110% | –
COc1ccc(OC)c(CCn2cncc2-c2c[nH]c3cc(Br)ccc23)c1 | 30.1% | 41.5% | 87.1% | 38% | 36.7% | 20.6% | 31.2% | 59.5% | 7.59% (active) | –
COc1cc(/C=C2\CN(S(=O)(=O)c3ccc(C)cc3)C/C(=C\c3cc(CN4CCOCC4)c(O)c(OC)c3)C2=O)cc(CN2CCOCC2)c1O | -57.1% (active) | -40.2% (active) | -15.6% (active) | -16% (active) | -46.9% (active) | -30.3% (active) | 19.4% | -54.3% (active) | -25.5% (active) | –
O=CNc1ccc2c(c1)Cc1cc([N+](=O)[O-])ccc1-2 | 37.9% | 66.5% | 9.9% (active) | 26.5% | 15.8% | 42.4% | 18.6% | 38.1% | 1.14% (active) | –
Fc1ccc(-c2nn3c(-c4cc(C(F)(F)F)cc(C(F)(F)F)c4)nnc3s2)cc1 | 45.5% | 6.11% (active) | 56.3% | -11.5% (active) | 4.16% (active) | -20.5% (active) | 33.3% | – | 73.1% | –
NC(=N\N=C/Cc1ccccc1)/C(N)=N\N=C\Cc1ccccc1 | 104% | 104% | 117% | 113% | 112% | 109% | 101% | 112% | 117% | –
O=C1/C(=C/c2ccccc2Cl)CCc2ccccc21 | 102% | 106% | 101% | 106% | 104% | 90.7% | 83.5% | 102% | 115% | –
CCCCCN(CCCCC)CCCNc1c2c(nc3ccc(Cl)cc13)CCCC2 | 30.7% | 50.8% | 73.8% | 44.3% | 34% | -6.23% (active) | 31.8% | – | -11% (active) | –
N#Cc1c(NC(=O)c2ccco2)[n+]([O-])c2cc(Cl)c(Cl)cc2[n+]1[O-] | 86.3% | 106% | 121% | 137% | 109% | 212% | 96.6% | 107% | 114% | –
Cc1cc2c(cc1C)[n+](Cc1ccc3ccccc3n1)cn2Cc1ccc2ccccc2n1 | 1.58% (active) | 9.61% (active) | 36% | 4.38% (active) | 0.342% (active) | -27.3% (active) | 30.4% | 11.2% | -61.5% (active) | –
COc1ccc(C(=O)/C=C/c2ccc(C)cc2)cc1OC | 78.3% | 74.4% | 74.6% | 79% | 80.9% | 52.5% | 36.3% | 85.3% | 82.8% | –
c1ccc2nc(Cn3c[n+](Cc4ccc5ccccc5n4)c4ccccc43)ccc2c1 | 32% | 37.1% | 78.1% | 53.8% | 32.4% | -8.16% (active) | 54% | 66.7% | 6.96% (active) | –
O=c1sc2ncnc3ncn1c32 | 66.1% | 61.4% | 77.9% | 41.8% | 85.7% | 50% | 104% | 34.6% | 83.5% | –
Cc1ccc(C(NC(=O)c2ccccc2)c2ccc3cccnc3c2O)cc1 (stereo unspecified) | 23.5% | -6.24% (active) | 25.3% | 17.3% | – | 24.8% | – | -14.5% (active) | 29.3% | -5.42% (active)
